Only some compounds are listed: those with a hit (about 3.7% of all), similar ones and a draw of the others.
tim23-1 inh – growth inhibitors of tim23-1 mutant yeast, primary screen, luminescence, uHTS | S. cerevisiae tim23-1 growth, BacTiter-Glo luminescence, 24 h | inhibition, % at 20 µM | AID 463212, 2010 | actives 1.3% (n = 330,000);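 active means growth inhibition of the mutant yeast at or above 50%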;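 further: temperature-sensitive mutant grown at 25 °C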
tim10-1 inh – growth inhibitors of tim10-1 mutant yeast, primary screen, luminescence, uHTS; actives 2.2% (n = 330,000); inhibition, % at 20 µM; S. cerevisiae tim10-1 ts strain growth, BacTiter-Glo, 24 h;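 active means inhibition of at least 40%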;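 further: mutant grown at 25 °C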
NALP3 yeast inh – NALP3 inflammasome inhibitors in reconstituted yeast, primary screen, luminescence, uHTS | Yeast reconstituted NLRP3/ASC/caspase-1, beta-gal luminescence, 24 h | actives 0.39% (n = 330,000) | inhibition, % at 10 µM;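 active means inhibition of 50% or more; inactive means inhibition below 50%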
PfHsp90 set2 – growth inhibition of PfHsp90-expressing yeast, primary screen, antimalarial PfHsp90 inhibitor project, S. cerevisiae, BacTiter-Glo luminescence, single point, set 2. actives 0.32% (n = 310,000). BacTiter-Glo ATP, 48 h; yeast lacking PDR1 and PDR3 efflux regulators. inhibition, % at 9.4 µM;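 active means every replicate shows inhibition above about 80%, whatever the replicate mean, limit read from the data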
TIM10 inh – growth inhibitors of isogenic TIM10 control yeast, primary screen, counter-screen for tim10-1 yeast inhibitor project, luminescence, uHTS. actives 1.4% (n = 330,000). inhibition, % at 10 µM. S. cerevisiae TIM10 strain growth, BacTiter-Glo luminescence, 24 h. AID 463195, 2010;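 active means inhibition of 40% or more at the single tested concentration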;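 further: wild-type TIM10 isogenic control strain grown at permissive 25 °C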
TIM10 conf – growth inhibitors of wild-type TIM10 yeast, confirmation, counter-screen for tim10-1 synthetic lethality project, single concentration, luminescence, S. cerevisiae | inhibition, % at 10 µM | shares compounds with TIM10 inh | actives 63% (n = 4,600) | S. cerevisiae tim10 strain growth, BacTiter-Glo luminescence, 24 h;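 active means inhibition of yeast growth at or above a set limit in either of two replicates at 10 µM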; further: this counterscreen used the strain with wild-type TIM10
Hits are given with their value; – = inactive; · = no result given.

SMILES	tim23-1 inh	tim10-1 inh	NALP3 yeast inh	PfHsp90 set2	TIM10 inh	TIM10 conf
Cc1c(C(=S)Nc2ccccc2)cnn1-c1ccc([N+](=O)[O-])cc1	–	–	–	–	43	–
COc1ccc(-n2cnc3scc(-c4ccc(OC)c(OC)c4)c3c2=O)cc1	–	–	–	–	40	–
O=[N+]([O-])c1ccc(Sc2n[nH]c(-c3ccccc3)n2)nc1	–	–	–	–	45	–
CCCOc1cc(CN2CCCCC2)cc(C(C)=O)c1	–	–	–	·	–	·
O=C(N/N=C/c1ccncc1)c1cc2ccccc2o1	–	–	–	–	43	36
CC(C)[C@H](NC(N)=O)C(=O)Nc1cccc(S(=O)(=O)NC2=NCCCCC2)c1	–	–	–	–	–	·
Cc1ccc(S(=O)(=O)/N=C(/NC(=S)Nc2ccccc2)c2ccccc2)cc1	–	–	–	–	46	–
COc1cc(OC)cc(C(=O)Oc2c(CN3CCOCC3)cc(Cl)c3cccnc23)c1	–	–	–	–	–	·
CC1=CC(=O)C(C(C)C)=C/C1=N/OC(=O)c1cccc([N+](=O)[O-])c1	–	–	–	–	42.5	32.3
COc1ccc(-n2c(/C=C3\C(=O)N(C)c4ccccc43)nc3ccccc3c2=O)cc1	–	–	–	–	–	·
C[C@]12C(=O)N(c3ccc(F)cc3)C(=O)N1[C@H]1c3ccccc3OC[C@@H]1[C@H]2c1ccccc1	–	–	–	–	43.7	42.6
Cc1ccc(Nc2ccc(C(=O)O)cc2[N+](=O)[O-])cc1	–	–	–	–	–	·
CC1Sc2ccc(S(=O)(=O)CCC(=O)NCc3cccs3)cc2NC1=O (stereo not drawn)	–	–	–	–	–	·
Cc1[nH]nc2ncc(C(=O)c3cc(Cl)cc(Cl)c3O)cc12	–	–	–	–	63	31
CN(C)c1ccc(-c2cc3ccccc3c(=O)o2)cc1	–	–	–	–	–	·
Cc1ccc(/C=N/NC(=O)Cc2cccn2C)cc1	–	–	–	–	–	·
Cc1ccc(C(=O)O/N=C/c2c(N3CCOCC3)n(C)c3ccccc23)cc1	–	–	–	–	42	32
C[C@@H](NC(=O)c1ncn(Cc2ccccc2)c1C(=O)N[C@H](C)c1ccccc1)c1ccccc1	–	–	–	–	–	·
COc1ccc(NC2=C(NCCO)C(=O)c3ccccc3C2=O)cc1	–	–	–	–	–	·
O=C(NC1=NN(c2ccccc2)CC1)Nc1ccccc1F	–	–	–	–	–	·
COc1cc(C(=S)N2CCOCC2)ccc1OC(=O)c1ccc([N+](=O)[O-])cc1[N+](=O)[O-]	–	–	–	–	44	37
CC(=O)Oc1ccc2oc(-c3ccccc3)c(C(N)=O)c2c1	–	–	–	·	–	·
O=C(/C=C/c1ccccc1Cl)NCCc1ccccc1	–	–	–	–	49	46
O=C(Nc1nccs1)c1csc2c1CCCC2	–	–	–	–	56.9	43.9
O=C(Nc1ccc(Cc2ccncc2)cc1)c1ccc(Br)o1	–	–	–	–	44	36
SMILES	tim23-1 inh	tim10-1 inh	NALP3 yeast inh	PfHsp90 set2	TIM10 inh	TIM10 conf
O=C(CN1CCCC(O)C1)N1c2ccccc2Sc2ccc(C(F)(F)F)cc21 (stereo not drawn)	–	–	–	–	–	·
CN(CC(=O)NCCc1ccc(S(N)(=O)=O)cc1)CC(=O)Nc1ccc(Cl)c(C(F)(F)F)c1	·	·	·	–	·	·
Cc1ccc(-c2n[nH]c(=S)n2/N=C/c2cccs2)cc1	–	–	–	–	52	–
COc1ccc(OC)c(NC(=O)C2COc3ccccc3O2)c1 (stereo not drawn)	–	–	–	–	–	·
COc1ccc(C(OC(=O)c2ccco2)C(=O)NC2CCCC2)cc1OC (stereo not drawn)	–	–	–	–	–	·
CCN(C(=O)COC(=O)CNC(=O)c1ccc(Cl)cc1Cl)c1c(N)n(Cc2ccccc2)c(=O)[nH]c1=O	–	–	–	–	–	·
Oc1c(Br)cc(Br)cc1CNc1ccc(F)cc1	–	–	–	–	–	·
O=C(CNC(=S)N(Cc1ccccc1)Cc1ccccc1F)NCc1ccccc1	–	–	–	–	–	·
O=C(NN1C(=O)c2ccccc2NC1c1ccc([N+](=O)[O-])o1)c1ccc(Br)cc1 (stereo not drawn)	–	–	–	–	55	61
Cc1ccc(C)c(Nc2ncccc2C(=O)NCc2cccs2)c1	–	–	–	–	45	44
c1ccc(OCCOCCN2CCN(C(c3ccccc3)c3ccccc3)CC2)cc1	–	–	–	–	43	–
COc1cc([N+](=O)[O-])ccc1NC(=O)CN1CCN(C(=O)c2ccco2)CC1	–	–	–	–	–	·
CCn1c(Cl)c(C=O)s/c1=N\S(=O)(=O)c1ccccc1	–	–	–	–	43	–
COc1ccc(-c2cc(-c3ccc(OC)c(OC)c3)n[nH]2)c(O)c1	–	–	–	–	47	–
COc1ccc(C(=O)NC(Nc2ccccc2)C(Cl)(Cl)Cl)cc1 (stereo not drawn)	–	–	–	–	50	32
O=C(/C=C/c1cccc([N+](=O)[O-])c1)NCc1ccccc1	–	–	–	–	–	·
COc1ccc(Nc2ccc3c(c2)=NC2(CCCCC2)[N+]=3[O-])cc1	–	–	–	·	46.6	–
CCOC(=O)C1CCN(c2cc3c(cc2NC(=O)c2ccccc2F)n(C)c(=O)n3C)CC1	–	–	–	–	–	·
Cc1ccsc1/C=N/Nc1nc2ccccc2s1	–	–	–	–	40	44
CCN(CC)C(=S)NC(=O)c1ccc(Cl)cc1Cl	–	–	–	–	–	·
O=C(O)c1ccc(/C=C2/SC(=S)N(Cc3ccccc3)C2=O)cc1	·	·	·	–	·	·
CCc1nnc(NC(=O)CS(=O)(=O)Cc2ccccc2)s1	–	–	–	–	–	·
O=C(c1ccc(CS(=O)(=O)c2ccccc2)o1)N1CCN(c2ncccn2)CC1	–	–	–	–	–	·
COc1ccc(C(=O)N2CC3(CC(c4cccc(NC(=O)CC(c5ccccc5)c5ccccc5)c4)=NO3)C[C@H]2C(N)=O)cc1 (stereo partly drawn)	–	–	–	–	96	–
CCCCN(CCCC)C(=S)NC(=O)c1ccccc1Cl	–	–	–	–	47.7	–
Cc1cc(C)cc(C(=O)NC(=S)Nc2ccc(Cc3ccncc3)cc2)c1	–	–	–	–	47	–
CCn1cc(Br)c(C(=O)Nc2ccc(Cl)c(Cl)c2)n1	–	–	–	–	61.8	45.2
